Experimental data from PubChem BioAssay (EPA / NIEHS).
Where “and” joins values, the source holds several entries; their conditions need not be identical. Equal values may be shown once. Results filed as inconclusive are left out. Where a structure was tested more than once in an assay, its records may differ in their call. Calls of active or inactive are those of the source. The calls were made as follows, unless noted: active = hit-call score of the fitted dose curve at least 0.9, where 1 is the maximum; inactive = score below 0.9.

How the values were obtained:
[1] = ATG_M_06_TRANS: Attagene TRANS-FACTORIAL HepG2 Assay for M06 Transcription Factor (Internal Marker) (AID 2282983; active = hit-call score of the fitted dose curve at least 0.9, where 1 is the maximum;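 also: reporter transcript level by RT-PCR then capillary electrophoresis fluorescence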); settings: HepG2 Attagene TRANS M06 internal marker reporter
Procedure, shortened: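 Background control endpoint: reporter mRNA from transiently transfected HepG2 after 24 h dosing, detected by RT-PCR with capillary electrophoresis fluorescence. Analysed for gain versus DMSO.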

[2] = target: Transcriptional activator Myb (Homo sapiens) (UniProt P10242); assay: ATG_Myb_CIS: Attagene CIS-FACTORIAL HepG2 Assay for human Myeloblastosis (Myb) Proto-Oncogene Transcription Factor (AID 2282986); settings: HepG2 Attagene CIS-FACTORIAL Myb reporter transcription; actives raise or lower the signal
Procedure, shortened: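 HepG2 cells were transiently transfected with cis-regulated multiple reporter transcription units reflecting endogenous Myb activity, then exposed to compound for 24 hours. Reporter mRNA was measured by RT-PCR with capillary electrophoresis; bidirectional fitting versus DMSO baseline.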

[3] = target: Nuclear respiratory factor 1 (Homo sapiens) (UniProt Q16656); assay: ATG_NRF1_CIS: Attagene CIS-FACTORIAL HepG2 Assay for human Nuclear Respiratory Factor 1 (NRF1) Orphan Gene (AID 2282987); settings: HepG2 NRF1 cis-element reporter, Attagene multiplex; actives raise or lower the signal
Procedure, shortened: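 HepG2 cells transiently transfected with multiple reporter transcription units under cis-regulatory promoter control, so endogenous transcription-factor activity is read. After 24 h compound exposure, reporter mRNA quantified by RT-PCR, fluorescent labelling, HpaI digestion and capillary electrophoresis; bidirectional fitting versus DMSO.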

[4] = ATG_NFI_CIS: Attagene CIS-FACTORIAL HepG2 Assay for human Nuclear Factor I (NFI) (AID 2282989); settings: HepG2 cis-regulatory reporter, NFI response element transcription; actives raise or lower the signal
Procedure, shortened: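 Transfected HepG2 liver cells, exposed 24 h, supplied total RNA for oligo(dT) reverse transcription and reporter-specific PCR. Labelled, HpaI-cut fragments were sized by capillary electrophoresis; DMSO set the baseline for bidirectional fitting.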

[5] = target: Myc proto-oncogene protein (Homo sapiens) (UniProt P01106); assay: ATG_Myc_CIS: Attagene CIS-FACTORIAL HepG2 Assay for human Myelocytomatosis (Myc) Proto-Oncogene Transcription Factor (AID 2282990); settings: HepG2, Attagene cis-reporter transcription factor activity; actives raise or lower the signal
Procedure, shortened: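 After 24 h chemical treatment of HepG2 cells carrying multiplexed cis-regulated reporter constructs, reporter transcripts quantified by RT-PCR and capillary electrophoresis of fluorescent fragments. Gain or loss fitted against DMSO baseline.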

[6] = ATG_NF_kB_CIS: Attagene CIS-FACTORIAL HepG2 Assay for human Nuclear Factor Kappa B (NF-kB) (AID 2282991); settings: HepG2 Attagene cis-factorial NF-kB reporter mRNA; actives raise or lower the signal
Procedure, shortened: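 HepG2 cells transiently transfected with multiplexed cis-element reporter units measuring endogenous transcription factor activity; reporter mRNA read 24 h after dosing by RT-PCR, fluorescent labelling, HpaI digestion and capillary electrophoresis. Bidirectional fit against DMSO baseline.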

[7] = ATG_NRF2_ARE_CIS: Attagene CIS-FACTORIAL HepG2 Assay for human Nuclear Factor Erythroid 2 Related Factor 2 (NFR2) response to Antioxidant Response Elements (ARE) (AID 2282992); settings: HepG2 Attagene ARE/NRF2 reporter, transcription factor activity; actives raise or lower the signal;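 as to AC50: reporter mRNA level measured by RT-PCR and capillary electrophoresis fluorescence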
Procedure, shortened: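 Using transiently transfected HepG2 cells exposed for 24 h, reporter mRNA levels were determined by RT-PCR with fluorescent primer extension and capillary electrophoresis, analysed for gain or loss of signal against DMSO.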

[8] = ATG_Oct_MLP_CIS: Attagene CIS-FACTORIAL HepG2 Assay for human Octamer-Binding Transcription Factor (Oct) (AID 2282993); settings: HepG2 Attagene cis-factorial Oct reporter, mRNA; actives raise or lower the signal
Procedure, shortened: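 Using HepG2 cells bearing transfected cis-reporter constructs, mRNA induction was read after 24 h by fluorescent RT-PCR and capillary electrophoresis, with DMSO defining baseline for gain- or loss-of-signal fits.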

[9] = target: human Peroxisome Proliferator-activated Receptor alpha (PPARa), PPARA (gene 5465) (UniProt Q07869); assay: ATG_PPARa_TRANS: Attagene TRANS-FACTORIAL HepG2 Assay for human Peroxisome Proliferator-activated Receptor alpha (PPARa) (AID 2283001; active = hit-call score of the fitted dose curve at least 0.9, where 1 is the maximum;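 as to AC50: potency for gain of reporter signal over DMSO so agonist or activator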)
Procedure, shortened: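 Reporter transcripts quantified by RT-PCR plus capillary electrophoresis after 24 h treatment, fitted upward relative to DMSO. Cells: human HepG2 transiently carrying multiple GAL4-UAS reporter units driven by NR-Gal4 chimeras.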

[10] = target: Nuclear receptor subfamily 4 group A member 2 (Homo sapiens) (UniProt P43354); assay: ATG_NURR1_TRANS: Attagene TRANS-FACTORIAL HepG2 Assay for human Nuclear Receptor Related Protein 1 (NURR1) (AID 2282985; active = hit-call score of the fitted dose curve at least 0.9, where 1 is the maximum); settings: HepG2 Attagene TRANS reporter, mRNA readout
Procedure, shortened: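 Reporter transcript induction, measured by RT-PCR with fluorescent labelling, HpaI digestion and capillary electrophoresis, after 24 hr dosing of human HepG2 cells transiently expressing an exogenous NR-Gal4 fusion with GAL4-UAS-driven reporters; DMSO as baseline.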

[11] = ATG_M_32_TRANS: Attagene TRANS-FACTORIAL HepG2 Assay for M32 Transcription Factor (Internal Marker) (AID 2282984; active = hit-call score of the fitted dose curve at least 0.9, where 1 is the maximum;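 also: transcript level of a background control reporter unit measured by RT-PCR and capillary electrophoresis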); settings: HepG2 Attagene TRANS M32 internal marker reporter
Procedure, shortened: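 Internal background reporter in transfected HepG2: after 24 h chemical exposure, RNA reverse-transcribed, reporter cDNA amplified, fluorescently labelled and HpaI-cut, then sized by capillary electrophoresis. Gain of signal fitted against DMSO control.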

[12] = target: Cellular tumor antigen p53 (Homo sapiens) (UniProt P04637); assay: ATG_p53_CIS: Attagene CIS-FACTORIAL HepG2 Assay for human p53 Transcription Factor (AID 2282994); settings: HepG2 p53 cis-element reporter, Attagene mRNA; actives raise or lower the signal
Procedure, shortened: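 In HepG2 cells, reporter transcription units under cis-regulatory promoters were transiently introduced. Following 24 h treatment, RNA was processed to labelled, digested cDNA fragments read by capillary electrophoresis; fitting was bidirectional versus DMSO.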

[13] = BSK_3C_TissueFactor: BioMAP Diversity Plus: 3C Assay for Tissue Factor Biomarker Activity (AID 2282997); settings: BioMAP 3C HUVEC, tissue factor biomarker readout; actives raise or lower the signal
Procedure, shortened: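 After a 24 h chemical exposure of primary human umbilical vein endothelial cells, Tissue Factor levels were quantified by ELISA.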

[14] = BSK_3C_uPAR: BioMAP Diversity Plus: 3C Assay for Urokinase-type plasminogen activator receptor (uPAR) Biomarker Activity (AID 2282998); settings: BioMAP 3C HUVEC, uPAR biomarker ELISA; actives raise or lower the signal
Procedure, shortened: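 In this endothelial cell-based assay, human umbilical vein primary cells were treated with chemicals and harvested at 24 h. uPAR was quantified using ELISA, with gains or losses fitted relative to DMSO controls.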

[15] = BSK_4H_Eotaxin3: BioMAP Diversity Plus: 4H Assay for Eotaxin 3 Biomarker Activity (AID 2283000); settings: primary human endothelial cells (HUVEC); actives raise or lower the signal
Procedure, shortened: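 Chemicals were added to human umbilical vein endothelium cultures, and Eotaxin-3 was quantified by ELISA at 24 h. Values were derived by bidirectional fitting with DMSO serving as negative control and activity baseline.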

[16] = target: human Peroxisome Proliferator-activated Receptor delta (PPARd), PPARD (gene 5467) (UniProt Q03181); assay: ATG_PPARd_TRANS: Attagene TRANS-FACTORIAL HepG2 Assay for human Peroxisome Proliferator-activated Receptor delta (PPARd) (AID 2283002; active = hit-call score of the fitted dose curve at least 0.9, where 1 is the maximum)
Procedure, shortened: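 Read-out is induced reporter mRNA, quantified by RT-PCR with fluorescent labelling and capillary electrophoresis after 24 h dosing. Cells are HepG2 transiently carrying multiple GAL4-UAS reporter units driven by exogenous NR-GAL4 chimeras; DMSO serves as baseline.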

[17] = read-out: Intercellular Adhesion Molecule 1 (ICAM1), ICAM1 (gene 3383); assay: BSK_3C_ICAM1: BioMAP Diversity Plus: 3C Assay for Intercellular Adhesion Molecule 1 (ICAM1) Biomarker Activity (AID 2283003); settings: primary human endothelial cells (HUVEC); actives raise or lower the signal
Procedure, shortened: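 Chemicals are dosed onto primary human umbilical vein endothelium (3C system). After 24 h, ICAM-1 is measured by ELISA, and responses are fitted bidirectionally relative to DMSO.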

[18] = target: human Retinoic Acid Receptor beta (RARb), RARB (gene 5915) (UniProt P10826); assay: ATG_RARb_TRANS: Attagene TRANS-FACTORIAL HepG2 Assay for human Retinoic Acid Receptor beta (AID 2283004; active = hit-call score of the fitted dose curve at least 0.9, where 1 is the maximum)
Procedure, shortened: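 Transient transfection of HepG2 with multiple reporter units → chemical dosing, 24 h → total RNA isolation → RT with oligo(dT) → reporter-specific PCR, 6-FAM primer extension, HpaI digest → capillary electrophoresis. Positive direction vs DMSO control.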

[19] = BSK_3C_VCAM1: BioMAP Diversity Plus: 3C Assay for Vascular cell adhesion molecule 1 (VCAM1) Biomarker Activity (AID 2282999); settings: BioMAP 3C HUVEC, VCAM1 ELISA, cytokine-stimulated; actives raise or lower the signal
Procedure, shortened: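 Activity fitted in both directions relative to DMSO, with ELISA measurement of the surface marker on primary HUVEC (3C) at 24 h post-treatment; parallel SRB staining (0.1% SRB, TCA-fixed, 560 nm) flagged overt cytotoxicity.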

Measured: AC50

Sequence of Nuclear respiratory factor 1 (Homo sapiens) (Q16656 whole entry, looked up): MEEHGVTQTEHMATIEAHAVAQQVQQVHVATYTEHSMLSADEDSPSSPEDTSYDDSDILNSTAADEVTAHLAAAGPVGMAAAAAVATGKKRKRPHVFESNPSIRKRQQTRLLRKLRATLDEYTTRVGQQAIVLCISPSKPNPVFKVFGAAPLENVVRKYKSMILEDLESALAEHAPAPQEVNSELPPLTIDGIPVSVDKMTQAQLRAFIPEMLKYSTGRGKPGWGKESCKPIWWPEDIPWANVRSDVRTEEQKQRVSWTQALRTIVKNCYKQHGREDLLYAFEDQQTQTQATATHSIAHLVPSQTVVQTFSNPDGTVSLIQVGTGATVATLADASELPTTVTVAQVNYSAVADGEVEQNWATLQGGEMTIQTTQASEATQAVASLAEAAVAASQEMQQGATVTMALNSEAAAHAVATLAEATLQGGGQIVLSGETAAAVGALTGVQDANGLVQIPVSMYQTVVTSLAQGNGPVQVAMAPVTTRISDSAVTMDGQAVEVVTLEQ
Sequence of Myc proto-oncogene protein (Homo sapiens) (P01106 whole entry, looked up, the tested form may be a part): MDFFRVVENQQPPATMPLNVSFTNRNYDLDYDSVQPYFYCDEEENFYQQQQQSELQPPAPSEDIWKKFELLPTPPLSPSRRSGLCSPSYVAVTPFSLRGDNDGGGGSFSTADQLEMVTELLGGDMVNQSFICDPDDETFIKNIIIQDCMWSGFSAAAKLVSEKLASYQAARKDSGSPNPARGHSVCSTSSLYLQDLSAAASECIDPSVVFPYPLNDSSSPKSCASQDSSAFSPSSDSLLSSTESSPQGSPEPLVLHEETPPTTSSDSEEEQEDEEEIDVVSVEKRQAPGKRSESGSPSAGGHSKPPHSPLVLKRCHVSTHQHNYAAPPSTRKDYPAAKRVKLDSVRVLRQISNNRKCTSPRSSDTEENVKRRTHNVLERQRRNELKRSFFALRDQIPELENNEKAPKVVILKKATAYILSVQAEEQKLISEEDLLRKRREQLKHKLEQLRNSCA
Sequence of Nuclear receptor subfamily 4 group A member 2 (Homo sapiens) (P43354 whole entry, looked up, the tested form may be a part): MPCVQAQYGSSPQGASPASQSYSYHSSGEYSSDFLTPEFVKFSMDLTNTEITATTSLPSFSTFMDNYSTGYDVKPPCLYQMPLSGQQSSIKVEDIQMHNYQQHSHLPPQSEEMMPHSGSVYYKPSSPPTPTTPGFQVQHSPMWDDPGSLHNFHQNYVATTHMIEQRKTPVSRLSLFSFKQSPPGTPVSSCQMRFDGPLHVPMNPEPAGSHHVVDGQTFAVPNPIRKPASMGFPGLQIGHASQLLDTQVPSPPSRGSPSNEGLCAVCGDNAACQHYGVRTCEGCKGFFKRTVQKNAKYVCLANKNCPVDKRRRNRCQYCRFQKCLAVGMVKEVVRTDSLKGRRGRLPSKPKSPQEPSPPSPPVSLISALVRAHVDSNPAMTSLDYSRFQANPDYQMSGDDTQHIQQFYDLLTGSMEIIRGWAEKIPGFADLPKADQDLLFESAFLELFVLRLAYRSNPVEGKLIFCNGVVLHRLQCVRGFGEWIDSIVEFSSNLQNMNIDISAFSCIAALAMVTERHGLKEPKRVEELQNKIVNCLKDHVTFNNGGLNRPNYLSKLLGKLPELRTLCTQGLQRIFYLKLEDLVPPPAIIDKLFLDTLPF
Sequence of Transcriptional activator Myb (Homo sapiens) (P10242 whole entry, looked up): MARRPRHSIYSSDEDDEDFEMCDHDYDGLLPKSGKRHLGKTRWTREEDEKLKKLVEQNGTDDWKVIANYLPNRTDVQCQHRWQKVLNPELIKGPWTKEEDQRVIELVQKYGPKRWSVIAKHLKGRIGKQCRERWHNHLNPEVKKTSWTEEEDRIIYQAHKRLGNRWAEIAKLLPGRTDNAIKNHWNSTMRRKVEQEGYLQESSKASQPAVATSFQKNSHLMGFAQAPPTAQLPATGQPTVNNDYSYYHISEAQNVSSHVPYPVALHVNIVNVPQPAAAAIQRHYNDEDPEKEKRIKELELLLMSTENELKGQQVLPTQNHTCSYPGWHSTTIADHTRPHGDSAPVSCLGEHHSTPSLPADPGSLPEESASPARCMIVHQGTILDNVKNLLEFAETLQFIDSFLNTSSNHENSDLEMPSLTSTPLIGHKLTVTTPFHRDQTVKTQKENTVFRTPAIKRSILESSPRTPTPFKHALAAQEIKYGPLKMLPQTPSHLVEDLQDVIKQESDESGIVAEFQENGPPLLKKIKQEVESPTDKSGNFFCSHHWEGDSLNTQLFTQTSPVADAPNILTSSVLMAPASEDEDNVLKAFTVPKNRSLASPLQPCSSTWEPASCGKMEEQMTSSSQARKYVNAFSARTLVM
Sequence of Cellular tumor antigen p53 (Homo sapiens) (P04637 whole entry, looked up, the tested form may be a part): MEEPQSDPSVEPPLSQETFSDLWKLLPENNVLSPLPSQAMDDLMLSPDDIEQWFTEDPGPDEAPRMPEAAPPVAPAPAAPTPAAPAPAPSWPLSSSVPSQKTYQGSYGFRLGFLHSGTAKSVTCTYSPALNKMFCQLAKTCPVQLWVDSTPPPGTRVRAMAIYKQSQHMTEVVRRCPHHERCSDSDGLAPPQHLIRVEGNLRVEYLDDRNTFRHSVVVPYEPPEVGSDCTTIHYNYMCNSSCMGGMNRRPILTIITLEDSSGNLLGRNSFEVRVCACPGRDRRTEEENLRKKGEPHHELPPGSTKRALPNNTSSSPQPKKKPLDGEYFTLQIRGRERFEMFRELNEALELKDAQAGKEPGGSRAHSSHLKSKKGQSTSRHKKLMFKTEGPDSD
Sequence of human Retinoic Acid Receptor beta (RARb), RARB (gene 5915) (P10826 whole entry, looked up): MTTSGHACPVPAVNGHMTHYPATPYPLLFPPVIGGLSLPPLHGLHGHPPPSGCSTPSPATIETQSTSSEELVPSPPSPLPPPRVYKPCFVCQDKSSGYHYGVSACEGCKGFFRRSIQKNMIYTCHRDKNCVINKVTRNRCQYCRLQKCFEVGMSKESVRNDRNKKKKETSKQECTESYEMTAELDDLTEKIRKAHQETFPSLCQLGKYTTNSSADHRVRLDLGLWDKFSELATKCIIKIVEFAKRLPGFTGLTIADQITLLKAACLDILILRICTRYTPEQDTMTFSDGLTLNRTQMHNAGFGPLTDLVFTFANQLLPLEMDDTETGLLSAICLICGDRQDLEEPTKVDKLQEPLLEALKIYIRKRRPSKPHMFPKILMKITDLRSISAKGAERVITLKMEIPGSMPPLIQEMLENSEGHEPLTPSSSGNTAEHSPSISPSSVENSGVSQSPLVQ
Sequence of human Peroxisome Proliferator-activated Receptor alpha (PPARa), PPARA (gene 5465) (Q07869 whole entry, looked up, the tested form may be a part): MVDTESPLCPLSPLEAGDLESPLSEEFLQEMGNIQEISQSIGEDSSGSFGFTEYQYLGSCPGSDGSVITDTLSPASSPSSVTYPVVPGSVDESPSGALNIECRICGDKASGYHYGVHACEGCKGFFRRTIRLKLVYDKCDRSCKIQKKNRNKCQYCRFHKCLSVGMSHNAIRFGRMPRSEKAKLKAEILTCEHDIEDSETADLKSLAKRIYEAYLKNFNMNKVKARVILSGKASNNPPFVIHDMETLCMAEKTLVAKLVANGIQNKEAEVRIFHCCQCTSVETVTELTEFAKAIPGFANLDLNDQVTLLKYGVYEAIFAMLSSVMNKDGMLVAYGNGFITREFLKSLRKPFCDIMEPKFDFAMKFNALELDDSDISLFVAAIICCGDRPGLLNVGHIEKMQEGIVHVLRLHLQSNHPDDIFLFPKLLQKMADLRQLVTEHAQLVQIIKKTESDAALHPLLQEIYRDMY
Sequence of human Peroxisome Proliferator-activated Receptor delta (PPARd), PPARD (gene 5467) (Q03181 whole entry, looked up, the tested form may be a part): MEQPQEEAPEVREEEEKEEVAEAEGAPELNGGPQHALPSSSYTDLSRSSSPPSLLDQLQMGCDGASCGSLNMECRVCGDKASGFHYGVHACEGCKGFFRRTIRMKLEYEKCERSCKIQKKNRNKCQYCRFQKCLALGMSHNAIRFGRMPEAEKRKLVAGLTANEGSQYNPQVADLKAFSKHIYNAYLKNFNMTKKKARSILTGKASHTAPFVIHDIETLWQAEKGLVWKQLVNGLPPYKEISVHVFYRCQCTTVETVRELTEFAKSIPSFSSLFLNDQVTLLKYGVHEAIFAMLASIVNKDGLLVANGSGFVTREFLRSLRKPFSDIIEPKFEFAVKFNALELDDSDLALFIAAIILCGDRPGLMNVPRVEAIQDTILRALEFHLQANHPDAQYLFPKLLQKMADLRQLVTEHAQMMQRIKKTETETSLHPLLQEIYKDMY

Cc1ccc(N)cc1Cl
inactive: [1] | [2] | [3] | [4] | [5] | [6] | [7] | [8] | [9]

CC1(C)CCC(Cc2ccc(Cl)cc2)C1(O)Cn1cncn1 (stereo not drawn)
active: [7] 33.4 µM
inactive: [1] | [10] | [4] | [5] | [6] | [8] | [9]

O=c1[nH]c(=O)[nH]c(=O)[nH]1
not listed: [1] | [5] | [19]
inactive: all other assays above

O=C(NCO)NCO
inactive: [1] | [2] | [3] | [4] | [6] | [7] | [8] | [12] | [9]

CC(C)(C)c1cc(O)ccc1O
inactive: [1] | [4] | [5] | [6] | [12] | [13] | [14] | [9] | [17]
active: [7] 9.05 µM | [8] 129 µM | [15] 27.4 µM

CCc1ccccc1C
inactive: [1] | [3] | [4] | [5] | [6] | [7] | [8] | [12] | [9]

CC(C)c1ccc(CO)cc1
not listed: [3] | [10] | [11] | [16] | [18]
inactive: all other assays above

COS(=O)(=O)c1ccc(C)cc1
not listed: [1] | [13] | [14] | [15] | [16] | [17] | [18] | [19]
inactive: all other assays above

CC1CN1P(=O)(N1CC1C)N1CC1C (stereo not drawn)
inactive: [1] | [2] | [3] | [4] | [6] | [7] | [8] | [9]

COP(=S)(OC)Oc1cc(Cl)c(Cl)cc1Cl
active: [7] 34.1 µM | [13] 2.21 µM | [15] 20 µM | [9] 100 µM
not listed: [2] | [11] | [16]
inactive: all other assays above

C[C@]12CCC(=O)C[C@@H]1CC[C@@H]1[C@@H]2CC[C@]2(C)[C@@H](O)CC[C@@H]12
inactive: [1] | [2] | [3] | [4] | [6] | [7] | [8] | [12] | [13] | [9] | [17]
active: [6] 57.9 µM | [7] 61.4 µM and 57.3 µM | [8] 86.1 µM | [12] 51.4 µM | [14] 18.6 µM
